{"source": "the supplement of paper PMC6555819"}
{"test_system": "LXRb homodimer (NR concentration 270 nM)", "assay": "PBM binding z-score (relative to random genomic background probes); higher = stronger binding; sequences stand for … in GC…GCGATTGACAGCGTAGAATGAAGG", "procedure,_shortened": "(§1)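 Regression normalization was applied to scanned fluorescence from custom Agilent 4×180K protein-binding microarrays. Before scanning, arrays were incubated 1 h with ligand-free nuclear receptor dimers, and binding was detected with antibodies against each partner (one per run). Binding z-scores use the random background probes as reference.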"}
{"sequence": "TCAGACAGGTGAAGCTAACTCAGGTACGCAGTCG", "PBM binding z-score": -0.92}
{"sequence": "TAGCCTTGGTCATGCGGGCCAGTATAGTGTCGGC", "PBM binding z-score": -0.961}
{"sequence": "GTACCAAGGTGAATAGGTCGTTAATGAGTAGGCG", "PBM binding z-score": -0.312}
{"sequence": "GCTTGTAGATCAACGTTAAGAAAGACTAAGCTAA", "PBM binding z-score": -0.769}
{"sequence": "TCTTGTAGATCAAAGGGTAAGAAAGCCGAAGCCT", "PBM binding z-score": -0.418}
{"sequence": "GCTGATAGGTCAACTGATGGTCAGCTAAAGCTCG", "PBM binding z-score": 0.283}
{"sequence": "CATACAGGGTCAGCTAGGGCAGAGTAGGGACGGC", "PBM binding z-score": 0.47}
{"sequence": "AGTCAAAGTTCAGGACGATGTAACGTAAAGCACG", "PBM binding z-score": 0.134}
{"sequence": "TCTAGTTGGTCACGGTGGTCACACACGACGGGTA", "PBM binding z-score": 0.0154}
{"sequence": "CCGACTGGGGCAAGGTTGCCATAACGCACAGCCA", "PBM binding z-score": -1.05}
{"sequence": "CCTAGCGGGCCAGGGTCACTCAAGCATTTCGCTT", "PBM binding z-score": -1.09}
{"sequence": "AGAATGAGGTTGTACGTAGATCAGGGAAGAAAGT", "PBM binding z-score": 0.0497}
{"sequence": "AGAATGAGGTTATACGTACATCAGGGAAGAAAGT", "PBM binding z-score": 0.14}
{"sequence": "TGGAGTAGGTTAGGGGCATTCAGAATGGCGTCGA", "PBM binding z-score": 1.89}
{"sequence": "CCTACTGGGCCATTCAGAGGCCATTGATCATATG", "PBM binding z-score": -0.546}
{"sequence": "ATATGTAGGTTACGGGTCATTCAGGTTGGTTCGC", "PBM binding z-score": 0.71}
{"sequence": "TCGAGTAGGTTAGGGGTATTCAGAATGGCGTCGA", "PBM binding z-score": -0.0483}
{"sequence": "CCTAGTTCGTCAAGGTCACACACGCTATAGGTAC", "PBM binding z-score": 1.33}
{"sequence": "TCTTTTAGTTGATTAGGGCAACCGAAACAGCGGA", "PBM binding z-score": 2.11}
{"sequence": "GCTAGCAGGGCATTTGGGTCACTCAATGACGGGC", "PBM binding z-score": -0.663}
{"sequence": "TGAATGAGGTTATAAGATCGGGGAACGTTGCAAA", "PBM binding z-score": 0.228}
{"sequence": "CGTCCCAGGTCAGAGAGGTCAGTGAATGCCGAGT", "PBM binding z-score": 0.209}
{"sequence": "CAAACTAGGGCAAAGGTCAAAGTCGAGCCAACCA", "PBM binding z-score": 1.82}
{"sequence": "CGAACTAGGTCATTGACGGGACAGTGAATAGTAA", "PBM binding z-score": -0.0446}
{"sequence": "TCTTGTAGATCAACAGGCGGTTAAGAAAGATCGA", "PBM binding z-score": -0.307}
{"sequence": "ACTATTAGGTGACTTAGGGCAACCGATACGACGC", "PBM binding z-score": 0.261}
{"sequence": "TCTGCTACGTCAGTTGGTCAGCTAACGAGCTGCC", "PBM binding z-score": -0.14}
{"sequence": "CTCGAAAGGTCGTGCTCAAGTGAGTATACCAAAC", "PBM binding z-score": 0.363}
{"sequence": "TAGCCTAGGTCATTCAGGGGCCAGGATAGAAAGC", "PBM binding z-score": 0.864}
{"sequence": "CCTCGGAGGACAACAGGAGGTGAGAGCTGCCAGA", "PBM binding z-score": -0.875}
{"sequence": "ACAGACAGGTGAGTGAAGGTAATTCAGCTGGACG", "PBM binding z-score": -0.576}
{"sequence": "CTACCAAGGTGAACAAGCTCGTTGATTACTATTC", "PBM binding z-score": -0.421}
{"sequence": "TAGCCTAGGTAATGCGGGCCAGTATAGTGTCGGC", "PBM binding z-score": -1.38}
{"sequence": "CCTCGGAGGACAAAAGGAGGTCAGAGCTGCCAGA", "PBM binding z-score": -0.602}
{"sequence": "GCTTGTAGAGCAAGGTTAAGAAAGACTAAGCTAA", "PBM binding z-score": -1.28}
{"sequence": "TCATATAGGTAAAAGGAGAAAGTCGGTGTGGTAA", "PBM binding z-score": -0.239}
{"sequence": "TCTAGCAGGCCAGAGGTTCACTCAAGAGGTACGG", "PBM binding z-score": -1.44}
{"sequence": "TCGAGTAGGTTCGGGGCATTCAGAATGGCGTCGA", "PBM binding z-score": -1.07}
{"sequence": "TCTATTAGTTGATTAGGGCAACCTAAACAGCGGA", "PBM binding z-score": 0.8}
{"sequence": "ATACCAAAGTGATCGTGAGGTCGTTGATACTAAC", "PBM binding z-score": -0.182}
{"test_system": "PPARa:RXRa (NR concentration 270 nM, RXRa partner concentration 90 nM)", "assay": "PBM binding z-score (relative to random genomic background probes); higher = stronger binding; sequences stand for … in GC…GCGATTGACAGCGTAGAATGAAGG", "procedure,_shortened": "as §1"}
{"sequence": "TCAGACAGGTGAAGCTAACTCAGGTACGCAGTCG", "PBM binding z-score": 0.744}
{"sequence": "TAGCCTTGGTCATGCGGGCCAGTATAGTGTCGGC", "PBM binding z-score": -0.707}
{"sequence": "GTACCAAGGTGAATAGGTCGTTAATGAGTAGGCG", "PBM binding z-score": 2.18}
{"sequence": "GCTTGTAGATCAACGTTAAGAAAGACTAAGCTAA", "PBM binding z-score": -0.124}
{"sequence": "TCTTGTAGATCAAAGGGTAAGAAAGCCGAAGCCT", "PBM binding z-score": 2.51}
{"sequence": "GCTGATAGGTCAACTGATGGTCAGCTAAAGCTCG", "PBM binding z-score": 4.84}
{"sequence": "CATACAGGGTCAGCTAGGGCAGAGTAGGGACGGC", "PBM binding z-score": 4.21}
{"sequence": "AGTCAAAGTTCAGGACGATGTAACGTAAAGCACG", "PBM binding z-score": 3.05}
{"sequence": "TCTAGTTGGTCACGGTGGTCACACACGACGGGTA", "PBM binding z-score": 1}
{"sequence": "CCGACTGGGGCAAGGTTGCCATAACGCACAGCCA", "PBM binding z-score": 0.601}
{"sequence": "CCTAGCGGGCCAGGGTCACTCAAGCATTTCGCTT", "PBM binding z-score": 3.22}
{"sequence": "AGAATGAGGTTGTACGTAGATCAGGGAAGAAAGT", "PBM binding z-score": 0.574}
{"sequence": "AGAATGAGGTTATACGTACATCAGGGAAGAAAGT", "PBM binding z-score": 3.24}
{"sequence": "TGGAGTAGGTTAGGGGCATTCAGAATGGCGTCGA", "PBM binding z-score": 1.98}
{"sequence": "CCTACTGGGCCATTCAGAGGCCATTGATCATATG", "PBM binding z-score": 0.543}
{"sequence": "ATATGTAGGTTACGGGTCATTCAGGTTGGTTCGC", "PBM binding z-score": 5.56}
{"sequence": "TCGAGTAGGTTAGGGGTATTCAGAATGGCGTCGA", "PBM binding z-score": 1.66}
{"sequence": "CCTAGTTCGTCAAGGTCACACACGCTATAGGTAC", "PBM binding z-score": 4.36}
{"sequence": "TCTTTTAGTTGATTAGGGCAACCGAAACAGCGGA", "PBM binding z-score": 1.45}
{"sequence": "GCTAGCAGGGCATTTGGGTCACTCAATGACGGGC", "PBM binding z-score": 1.77}
{"sequence": "TGAATGAGGTTATAAGATCGGGGAACGTTGCAAA", "PBM binding z-score": 2.6}
{"sequence": "CGTCCCAGGTCAGAGAGGTCAGTGAATGCCGAGT", "PBM binding z-score": 3.75}
{"sequence": "CAAACTAGGGCAAAGGTCAAAGTCGAGCCAACCA", "PBM binding z-score": 7.48}
{"sequence": "CGAACTAGGTCATTGACGGGACAGTGAATAGTAA", "PBM binding z-score": 4.64}
{"sequence": "TCTTGTAGATCAACAGGCGGTTAAGAAAGATCGA", "PBM binding z-score": 0.615}
{"sequence": "ACTATTAGGTGACTTAGGGCAACCGATACGACGC", "PBM binding z-score": 1.27}
{"sequence": "TCTGCTACGTCAGTTGGTCAGCTAACGAGCTGCC", "PBM binding z-score": -0.303}
{"sequence": "CTCGAAAGGTCGTGCTCAAGTGAGTATACCAAAC", "PBM binding z-score": 4.73}
{"sequence": "TAGCCTAGGTCATTCAGGGGCCAGGATAGAAAGC", "PBM binding z-score": 3.69}
{"sequence": "CCTCGGAGGACAACAGGAGGTGAGAGCTGCCAGA", "PBM binding z-score": -0.108}
{"sequence": "ACAGACAGGTGAGTGAAGGTAATTCAGCTGGACG", "PBM binding z-score": -0.0438}
{"sequence": "CTACCAAGGTGAACAAGCTCGTTGATTACTATTC", "PBM binding z-score": 0.984}
{"sequence": "TAGCCTAGGTAATGCGGGCCAGTATAGTGTCGGC", "PBM binding z-score": -0.346}
{"sequence": "CCTCGGAGGACAAAAGGAGGTCAGAGCTGCCAGA", "PBM binding z-score": 2.71}
{"sequence": "GCTTGTAGAGCAAGGTTAAGAAAGACTAAGCTAA", "PBM binding z-score": 1.5}
{"sequence": "TCATATAGGTAAAAGGAGAAAGTCGGTGTGGTAA", "PBM binding z-score": 2.06}
{"sequence": "TCTAGCAGGCCAGAGGTTCACTCAAGAGGTACGG", "PBM binding z-score": 0.888}
{"sequence": "TCGAGTAGGTTCGGGGCATTCAGAATGGCGTCGA", "PBM binding z-score": 0.187}
{"sequence": "TCTATTAGTTGATTAGGGCAACCTAAACAGCGGA", "PBM binding z-score": 0.918}
{"sequence": "ATACCAAAGTGATCGTGAGGTCGTTGATACTAAC", "PBM binding z-score": 0.935}
